Data taken from the supplement of paper PMC7726561.

target: HLA-C*04:01; assay: thermal melting temperature (Tm) of peptide-HLA complex; higher = more thermostable pHLA complex; details: C1R-A*02:01
Summary of the method: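 Values come from C1R-A*02:01 or C1R-B*07:02 lysates (5 × 10^7 cell equivalents per replicate, triplicate), heated for 10 min between 37 and 73 °C and immunoprecipitated overnight at 4 °C with W6/32–protein A sepharose. The acid-eluted peptides were quantified by DIA-MS with iRT normalisation and outlier correction, and each peak area was reported as median fold-change versus 37 °C. The reported Tm is the transition midpoint from a least-squares logistic sigmoid fit. An R^2 above 0.85 was required for each fit.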

Sequence | thermal melting temperature [°C]
FFDEESYSL | 45
TFDVAPSRL | 52.3
LYDVPANSM | 51.1
KYDPNVYSI | 50.6
IWDVSVNSV | 50.8
IYDKFIAQL | 52.5
TFDPVTKVL | 51.4
IYDSVKVYF | 56.8
AFDEAIAEL | 58.4
HWDPQEVTL | 58.9
FYDPDVGNF | 50.9
KFDDGAVFL | 60.9
TFDDIVHSF | 54.2
LYDPVISKL | 56.9
YYEEQHPEL | 48.6
LFDKSINEF | 56.3
SYMEVPTYL | 54.8

same assay, conditions: C1R-B*07:02

Sequence | thermal melting temperature [°C]
FFDEESYSL | 43.7
TFDVAPSRL | 52.4
LYDVPANSM | 57.6
KYDPNVYSI | 55.2
IWDVSVNSV | 58.7
IYDKFIAQL | 54.5
TFDPVTKVL | 51.5
IYDSVKVYF | 57
AFDEAIAEL | 62.7
HWDPQEVTL | 57.7
FYDPDVGNF | 51.2
KFDDGAVFL | 60.4
TFDDIVHSF | 55.3
LYDPVISKL | 57.3
YYEEQHPEL | 47
LFDKSINEF | 57.2
SYMEVPTYL | 61
